Data on ten compounds can be found in PubChem BioAssay (EPA / NIEHS).

One may read the AC50 as the midpoint of the concentration-response curve, whichever way the signal moves.

Inconclusive results are not listed. Activity calls are given as the source filed them. The calls were made as follows, unless noted: active = hit-call score of the fitted dose curve at least 0.9, where 1 is the maximum; inconclusive = response in the unintended direction; inactive = score below 0.9.

For assay [1], the target named is human Peroxisome Proliferator-activated Receptor alpha (PPARa), PPARA (gene 5465) (UniProt Q07869). Kind of assay: ATG_PPARa_TRANS: Attagene TRANS-FACTORIAL HepG2 Assay for human Peroxisome Proliferator-activated Receptor alpha (PPARa) (AID 2283001). In a few lines:
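Measures transcriptional activity of an exogenous chimeric PPARa-Gal4 protein in transiently transfected HepG2 cells after 24 h dosing. Reporter mRNA quantified via RT-PCR and capillary electrophoresis; DMSO served as negative control.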

Assay [2] has as its target human Peroxisome Proliferator-activated Receptor delta (PPARd), PPARD (gene 5467) (UniProt Q03181). Kind of assay: ATG_PPARd_TRANS: Attagene TRANS-FACTORIAL HepG2 Assay for human Peroxisome Proliferator-activated Receptor delta (PPARd) (AID 2283002). In a few lines: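 Fluorescence from capillary electrophoresis of labelled RT-PCR reporter fragments gives the signal; DMSO sets baseline. Cells: HepG2 transiently carrying GAL4-UAS reporter units plus chimeric nuclear receptor-Gal4 proteins, exposed to chemicals for 24 h.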

Assay [3] has as its target human Retinoic Acid Receptor beta (RARb), RARB (gene 5915) (UniProt P10826). Kind of assay: ATG_RARb_TRANS: Attagene TRANS-FACTORIAL HepG2 Assay for human Retinoic Acid Receptor beta (AID 2283004). In a few lines: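 Transient transfection of HepG2 with multiple reporter units → chemical dosing, 24 h → total RNA isolation → RT with oligo(dT) → reporter-specific PCR, 6-FAM primer extension, HpaI digest → capillary electrophoresis. Positive direction vs DMSO control.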

The target in assay [4] is Retinoic acid receptor alpha (Homo sapiens) (UniProt P10276). Kind of assay: ATG_RARa_TRANS: Attagene TRANS-FACTORIAL HepG2 Assay for human Retinoic Acid Receptor alpha (RARa) (AID 2283005). Summed up:
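HepG2 transiently transfected with multiplex GAL4-UAS reporter units including a human RARa–GAL4 chimera; 24 h compound exposure. Reporter mRNA quantified by RT-PCR, 6-FAM labeling and capillary electrophoresis; gain of signal versus DMSO.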

For assay [5], the target named is Nuclear receptor subfamily 1 group I member 2 (Homo sapiens) (UniProt O75469). The assay is described as follows: ATG_PXR_TRANS: Attagene TRANS-FACTORIAL HepG2 Assay for human Pregnane X Receptor (PXR) (AID 2283008). Summed up: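 HepG2 cells transiently transfected with GAL4-UAS reporter units and PXR-Gal4 chimera, exposed 24 h. Reporter mRNA quantified by RT-PCR, fluorescent labelling, HpaI digestion and capillary electrophoresis; gain of signal vs DMSO.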

For assay [6], the target named is human Retinoic Acid Receptor gamma (RARg), RARG (gene 5916) (UniProt P13631). Kind of assay: ATG_RARg_TRANS: Attagene TRANS-FACTORIAL HepG2 Assay for human Retinoic Acid Receptor gamma (RARg) (AID 2283009). In a few lines: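 HepG2 cells transiently transfected with multiplexed reporter units expressing chimeric RARg-GAL4 and GAL4-UAS-driven reporters; 24 h compound exposure. Reporter mRNA quantified by RT-PCR with fluorescent labelling and capillary electrophoresis; gain-of-signal fitted relative to DMSO baseline.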

In assay [7] the target is human Retinoid X Receptor beta (RXRb), RXRB (gene 6257) (UniProt P28702). The assay is described as follows: ATG_RXRb_TRANS: Attagene TRANS-FACTORIAL HepG2 Assay for human Retinoid X Receptor beta (RXRb) (AID 2283013). Summed up: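 HepG2 cells transiently transfected with multiplexed reporter units driven by GAL4-UAS and exogenous chimeric NR-Gal4 proteins; treated 24 h. Reporter mRNA measured by RT-PCR, 6-FAM labelling and capillary electrophoresis; gain-of-signal fitted versus DMSO baseline.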

The nature of assay [8]: BSK_4H_Eotaxin3: BioMAP Diversity Plus: 4H Assay for Eotaxin 3 Biomarker Activity (AID 2283000; active = hit-call score of the fitted dose curve at least 0.9, where 1 is the maximum; inactive = score below 0.9;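 as to outcome: CCL26 protein level quantified by ELISA in parallel with SRB cytotoxicity check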). Conditions: primary human endothelial cells (HUVEC); actives raise or lower the signal. Summed up:
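Chemicals were added to human umbilical vein endothelium cultures, and Eotaxin-3 was quantified by ELISA at 24 h. Values were derived by bidirectional fitting with DMSO serving as negative control and activity baseline.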

Assay [9] is described as follows: BSK_3C_Proliferation: Cell Proliferation Assessment in the BioMAP Diversity Plus: 3C Assay (AID 2283006; active = hit-call score of the fitted dose curve at least 0.9, where 1 is the maximum; inactive = score below 0.9;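 as to AC50: potency may reflect either rise or fall in cell number versus DMSO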). To be noted: primary human endothelial cells (HUVEC). In a few lines:
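Human umbilical vein endothelial cells were grown sub-confluent and exposed to chemical for 48 h, then fixed with 10% TCA and stained with 0.1% sulforhodamine B; absorbance at 560 nm gave relative cell number, fitted bidirectionally against DMSO baseline.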

In assay [10] the target is human RAR-related Orphan Receptor gamma (RORg), RORC (gene 6097) (UniProt P51449). The assay is described as follows: ATG_RORg_TRANS: Attagene TRANS-FACTORIAL HepG2 Assay for human RAR-related Orphan Receptor gamma (RORg) (AID 2283011). Summed up:
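First, HepG2 liver cells were transfected with GAL4-UAS-driven reporter constructs and the RORg-Gal4 fusion. Next, they were treated with chemical for 24 h. Finally, reporter mRNA was quantified by RT-PCR and capillary electrophoresis, with upward activity fitted against DMSO.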

Assay [11] concerns the target Retinoic acid receptor RXR-alpha (Homo sapiens) (UniProt P19793). Kind of assay: ATG_RXRa_TRANS: Attagene TRANS-FACTORIAL HepG2 Assay for human Retinoid X Receptor alpha (RXRa) (AID 2283012). In a few lines:
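HepG2 cells transiently transfected with multiplexed GAL4-UAS reporter units and chimeric NR-GAL4 fusions, dosed 24 h. Reporter mRNA measured by RT-PCR, FAM labelling, HpaI digestion and capillary electrophoresis; gain-of-signal fitted relative to DMSO baseline.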

Read-out in assay [12]: E-selectin (Homo sapiens) (UniProt P16581)
The assay is described as follows: BSK_3C_Eselectin: BioMAP Diversity Plus: 3C Assay for Eselectin Biomarker Activity (AID 2283015; active = hit-call score of the fitted dose curve at least 0.9, where 1 is the maximum; inactive = score below 0.9;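 as to outcome: cell surface E-selectin protein quantified by ELISA 24 h after dosing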). Conditions: primary human endothelial cells (HUVEC); actives raise or lower the signal. In a few lines:
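ELISA read-out of E-selectin on endothelial monolayers after 24 h chemical treatment. Human umbilical vein primary cells served as the system, with DMSO defining baseline activity for bidirectional fitting.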

Read-out in assay [13]: Interleukin-1 alpha (IL1a), IL1A (gene 3552)
Kind of assay: BSK_BE3C_IL1a: BioMAP Diversity Plus: BE3C Assay for Interleukin-1 alpha (IL1a) Biomarker Activity (AID 2283016; active = hit-call score of the fitted dose curve at least 0.9, where 1 is the maximum; inactive = score below 0.9). To be noted: primary human bronchial epithelial cells; actives raise or lower the signal. In a few lines:
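Human primary bronchial epithelial cells (BE3C system) were dosed with compound and IL-1a measured by ELISA 24 h later. Activity was fitted bidirectionally against DMSO baseline; cytotoxicity was tracked in parallel cultures by SRB total-protein staining.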

Read-out in assay [14]: Monocyte Chemoattractant Protein-1 (MCP1), CCL2 (gene 6347)
The assay is described as follows: BSK_3C_MCP1: BioMAP Diversity Plus: 3C Assay for Monocyte Chemoattractant Protein-1 (MCP1) Biomarker Activity (AID 2283017; active = hit-call score of the fitted dose curve at least 0.9, where 1 is the maximum; inactive = score below 0.9). Conditions: primary human endothelial cells (HUVEC); actives raise or lower the signal. In a few lines:
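ELISA read-out of MCP-1 from human umbilical vein endothelial cell cultures harvested 24 h post-dosing. Gain or loss of signal was fitted relative to DMSO.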

Read-out in assay [15]: Monocyte Chemoattractant Protein-1 (MCP1), CCL2 (gene 6347)
The assay is described as follows: BSK_4H_MCP1: BioMAP Diversity Plus: 4H Assay for Monocyte Chemoattractant Protein-1 (MCP1) Biomarker Activity (AID 2283018; active = hit-call score of the fitted dose curve at least 0.9, where 1 is the maximum; inactive = score below 0.9). To be noted: primary human endothelial cells (HUVEC); actives raise or lower the signal. In a few lines:
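Human umbilical vein endothelial cells (4H system) dosed with chemical; MCP-1 measured by ELISA 24 h after dosing. Bidirectional curve fitting against DMSO negative control as baseline; parallel SRB total-protein staining tracks overt cytotoxicity.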

Read-out in assay [16]: Human Leukocyte Antigen - DR isotype (HLADR), HLA-DRA (gene 3122)
Kind of assay: BSK_3C_HLADR: BioMAP Diversity Plus: 3C Assay for Human Leukocyte Antigen - DR isotype (HLADR) Biomarker Activity (AID 2283019; active = hit-call score of the fitted dose curve at least 0.9, where 1 is the maximum; inactive = score below 0.9;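 as to outcome: ELISA of cell-surface HLA-DR on HUVEC 24 h after dosing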). Conditions: primary human endothelial cells (HUVEC); actives raise or lower the signal. In a few lines:
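ELISA readout of surface HLA-DR on human umbilical vein endothelium, taken 24 h after chemical treatment. Gain- and loss-of-signal were both fitted relative to DMSO.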

Assay [17] addresses Peroxisome proliferator-activated receptor gamma (Homo sapiens) (UniProt P37231). The assay is described as follows: ATG_PPARg_TRANS: Attagene TRANS-FACTORIAL HepG2 Assay for human Peroxisome Proliferator-activated Receptor-gamma (PPARg) (AID 2283007). Summed up: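 Chimeric NR-Gal4 transactivation is measured in transiently transfected HepG2 cells by reporter mRNA induction at 24 h. Detection uses RT-PCR with fluorescent labelling and capillary electrophoresis; DMSO defines baseline.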

The target in assay [18] is human RAR-related Orphan Receptor beta (RORb), RORB (gene 6096) (UniProt Q92753). The assay is described as follows: ATG_RORb_TRANS: Attagene TRANS-FACTORIAL HepG2 Assay for human RAR-related Orphan Receptor beta (RORb) (AID 2283010). In a few lines: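 HepG2 cells were transiently transfected with multiplexed GAL4-UAS reporter units expressing chimeric nuclear receptor–GAL4 proteins, then dosed for 24 h. Reporter mRNA was quantified by RT-PCR with fluorescent labelling and capillary electrophoresis; gain of signal was fitted relative to DMSO.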

Read-out in assay [19]: Intercellular Adhesion Molecule 1 (ICAM1), ICAM1 (gene 3383)
Kind of assay: BSK_3C_ICAM1: BioMAP Diversity Plus: 3C Assay for Intercellular Adhesion Molecule 1 (ICAM1) Biomarker Activity (AID 2283003; active = hit-call score of the fitted dose curve at least 0.9, where 1 is the maximum; inactive = score below 0.9). To be noted: primary human endothelial cells (HUVEC); actives raise or lower the signal. Summed up:
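Primary human umbilical vein endothelial cells in the BioMAP 3C system were exposed to chemicals for 24 h, then ICAM-1 was quantified by ELISA. Activity was fitted bidirectionally against the DMSO negative control baseline.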

Assay [20] deals with human Thyroid Receptor alpha (THRa1), THRA (gene 7067) (UniProt P10827). Kind of assay: ATG_THRa1_TRANS: Attagene TRANS-FACTORIAL HepG2 Assay for human Thyroid Receptor alpha (THRa1) (AID 2283014). Summed up:
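Reporter transcript induction, read by capillary electrophoresis of 6-FAM-labelled RT-PCR products, reflects activity of a transfected THRa1-Gal4 fusion in HepG2 liver cells. Cells were dosed for 24 h; activity was fitted in the positive direction against DMSO.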

human RAR-related Orphan Receptor gamma (RORg), RORC (gene 6097), sequence (P51449 whole entry, looked up, the tested form may be a part): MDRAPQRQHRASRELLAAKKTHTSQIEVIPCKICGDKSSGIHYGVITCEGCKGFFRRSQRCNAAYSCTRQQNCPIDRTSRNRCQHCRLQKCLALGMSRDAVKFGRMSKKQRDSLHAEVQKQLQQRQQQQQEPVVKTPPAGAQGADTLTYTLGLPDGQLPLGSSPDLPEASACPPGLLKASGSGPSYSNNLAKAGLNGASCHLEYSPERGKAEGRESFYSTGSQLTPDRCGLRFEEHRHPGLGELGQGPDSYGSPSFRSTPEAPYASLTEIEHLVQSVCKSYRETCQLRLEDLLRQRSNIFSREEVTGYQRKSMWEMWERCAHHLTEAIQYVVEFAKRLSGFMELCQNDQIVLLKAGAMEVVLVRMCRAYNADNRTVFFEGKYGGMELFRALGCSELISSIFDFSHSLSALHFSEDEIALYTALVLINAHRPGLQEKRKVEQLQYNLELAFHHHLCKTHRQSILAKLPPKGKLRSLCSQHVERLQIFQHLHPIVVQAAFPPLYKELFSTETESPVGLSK
Retinoic acid receptor RXR-alpha (Homo sapiens), sequence (P19793 whole entry, looked up, the tested form may be a part): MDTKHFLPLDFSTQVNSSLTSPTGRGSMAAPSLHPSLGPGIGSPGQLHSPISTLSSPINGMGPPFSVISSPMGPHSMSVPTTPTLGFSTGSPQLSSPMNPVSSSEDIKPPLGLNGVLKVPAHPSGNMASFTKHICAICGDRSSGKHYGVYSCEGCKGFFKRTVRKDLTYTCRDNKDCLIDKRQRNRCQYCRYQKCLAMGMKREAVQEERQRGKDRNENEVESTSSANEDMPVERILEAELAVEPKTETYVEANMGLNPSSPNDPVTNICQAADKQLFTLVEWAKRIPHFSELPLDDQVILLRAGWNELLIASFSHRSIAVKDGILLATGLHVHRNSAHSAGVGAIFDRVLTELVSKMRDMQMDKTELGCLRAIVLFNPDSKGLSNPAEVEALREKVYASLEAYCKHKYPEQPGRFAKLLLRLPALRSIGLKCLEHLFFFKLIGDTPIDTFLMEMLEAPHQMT
human Retinoic Acid Receptor beta (RARb), RARB (gene 5915), sequence (P10826 whole entry, looked up): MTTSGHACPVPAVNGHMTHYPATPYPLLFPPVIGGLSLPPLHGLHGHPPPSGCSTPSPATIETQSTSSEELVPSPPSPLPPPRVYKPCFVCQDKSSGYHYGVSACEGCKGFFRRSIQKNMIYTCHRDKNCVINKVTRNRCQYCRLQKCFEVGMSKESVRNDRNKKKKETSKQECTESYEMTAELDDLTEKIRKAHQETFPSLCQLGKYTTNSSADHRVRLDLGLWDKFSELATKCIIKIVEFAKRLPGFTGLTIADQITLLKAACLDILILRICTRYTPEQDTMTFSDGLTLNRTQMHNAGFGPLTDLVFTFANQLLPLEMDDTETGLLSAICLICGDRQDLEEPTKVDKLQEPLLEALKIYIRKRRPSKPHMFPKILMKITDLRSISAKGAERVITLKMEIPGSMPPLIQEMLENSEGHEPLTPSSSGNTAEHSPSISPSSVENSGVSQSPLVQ
human Thyroid Receptor alpha (THRa1), THRA (gene 7067), sequence (P10827 whole entry, looked up, the tested form may be a part): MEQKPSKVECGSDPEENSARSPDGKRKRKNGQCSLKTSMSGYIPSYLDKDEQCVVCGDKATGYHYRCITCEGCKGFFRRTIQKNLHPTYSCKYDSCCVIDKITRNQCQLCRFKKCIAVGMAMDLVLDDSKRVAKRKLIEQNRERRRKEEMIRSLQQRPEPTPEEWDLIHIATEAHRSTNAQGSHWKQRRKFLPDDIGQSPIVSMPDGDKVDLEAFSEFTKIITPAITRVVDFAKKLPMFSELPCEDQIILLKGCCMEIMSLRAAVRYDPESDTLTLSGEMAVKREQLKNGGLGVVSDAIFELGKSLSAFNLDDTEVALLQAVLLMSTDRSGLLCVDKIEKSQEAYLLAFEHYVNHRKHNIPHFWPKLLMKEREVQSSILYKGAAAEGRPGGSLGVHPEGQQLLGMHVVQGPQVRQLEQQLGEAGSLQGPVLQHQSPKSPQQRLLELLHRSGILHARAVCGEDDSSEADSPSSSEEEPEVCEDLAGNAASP
human Retinoid X Receptor beta (RXRb), RXRB (gene 6257), sequence (P28702 whole entry, looked up, the tested form may be a part): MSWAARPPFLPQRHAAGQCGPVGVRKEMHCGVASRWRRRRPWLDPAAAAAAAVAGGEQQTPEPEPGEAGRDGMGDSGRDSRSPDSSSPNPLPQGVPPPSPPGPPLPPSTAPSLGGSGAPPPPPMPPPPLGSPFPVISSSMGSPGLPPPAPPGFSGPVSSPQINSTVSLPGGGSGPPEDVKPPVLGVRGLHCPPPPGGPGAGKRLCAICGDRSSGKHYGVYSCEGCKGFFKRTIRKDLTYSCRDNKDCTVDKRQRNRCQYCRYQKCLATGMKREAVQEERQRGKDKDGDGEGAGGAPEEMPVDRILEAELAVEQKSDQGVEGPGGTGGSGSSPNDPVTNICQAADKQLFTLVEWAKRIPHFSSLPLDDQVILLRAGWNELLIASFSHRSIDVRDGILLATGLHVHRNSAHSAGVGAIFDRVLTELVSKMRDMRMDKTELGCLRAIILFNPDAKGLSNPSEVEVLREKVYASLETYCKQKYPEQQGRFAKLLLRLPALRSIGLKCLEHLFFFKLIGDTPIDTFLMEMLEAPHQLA
Nuclear receptor subfamily 1 group I member 2 (Homo sapiens), sequence (O75469 whole entry, looked up, the tested form may be a part): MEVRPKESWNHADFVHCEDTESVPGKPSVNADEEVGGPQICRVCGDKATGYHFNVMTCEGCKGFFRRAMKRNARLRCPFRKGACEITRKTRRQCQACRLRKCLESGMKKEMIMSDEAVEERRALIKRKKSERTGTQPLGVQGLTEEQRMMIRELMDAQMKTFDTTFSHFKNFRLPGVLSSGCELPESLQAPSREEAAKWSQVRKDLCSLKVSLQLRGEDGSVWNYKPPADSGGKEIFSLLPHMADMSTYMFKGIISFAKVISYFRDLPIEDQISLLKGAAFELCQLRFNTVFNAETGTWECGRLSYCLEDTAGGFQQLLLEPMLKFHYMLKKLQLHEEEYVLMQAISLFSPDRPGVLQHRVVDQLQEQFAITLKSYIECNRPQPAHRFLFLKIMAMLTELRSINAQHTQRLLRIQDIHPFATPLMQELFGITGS
human Peroxisome Proliferator-activated Receptor alpha (PPARa), PPARA (gene 5465), sequence (Q07869 whole entry, looked up, the tested form may be a part): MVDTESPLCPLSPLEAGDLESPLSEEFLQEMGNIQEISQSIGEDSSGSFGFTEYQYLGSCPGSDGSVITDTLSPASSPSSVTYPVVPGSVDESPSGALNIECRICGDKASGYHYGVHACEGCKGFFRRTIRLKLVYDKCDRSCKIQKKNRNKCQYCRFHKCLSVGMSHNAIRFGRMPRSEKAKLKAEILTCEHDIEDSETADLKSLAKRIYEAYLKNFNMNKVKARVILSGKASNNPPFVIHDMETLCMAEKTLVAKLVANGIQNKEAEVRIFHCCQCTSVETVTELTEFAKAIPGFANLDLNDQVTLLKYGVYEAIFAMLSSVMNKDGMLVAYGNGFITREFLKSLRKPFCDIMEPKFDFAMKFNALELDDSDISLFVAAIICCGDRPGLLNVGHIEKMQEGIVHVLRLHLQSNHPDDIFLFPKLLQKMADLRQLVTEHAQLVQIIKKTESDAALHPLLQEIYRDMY
Peroxisome proliferator-activated receptor gamma (Homo sapiens), sequence (P37231 whole entry, looked up, the tested form may be a part): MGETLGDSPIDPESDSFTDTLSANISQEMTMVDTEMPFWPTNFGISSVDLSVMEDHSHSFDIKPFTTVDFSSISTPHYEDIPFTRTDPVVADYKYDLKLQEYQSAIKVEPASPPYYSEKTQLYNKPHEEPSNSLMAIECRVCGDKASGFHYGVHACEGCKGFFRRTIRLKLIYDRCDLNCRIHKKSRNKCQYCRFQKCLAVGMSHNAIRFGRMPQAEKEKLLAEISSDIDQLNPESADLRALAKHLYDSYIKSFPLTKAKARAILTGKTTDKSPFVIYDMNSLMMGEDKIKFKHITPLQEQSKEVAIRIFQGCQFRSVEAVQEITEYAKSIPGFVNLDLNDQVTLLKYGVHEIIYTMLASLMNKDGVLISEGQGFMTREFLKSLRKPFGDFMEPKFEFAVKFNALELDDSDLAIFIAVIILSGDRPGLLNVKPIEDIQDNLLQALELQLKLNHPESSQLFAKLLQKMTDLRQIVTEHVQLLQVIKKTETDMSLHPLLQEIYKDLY
Retinoic acid receptor alpha (Homo sapiens), sequence (P10276 whole entry, looked up, the tested form may be a part): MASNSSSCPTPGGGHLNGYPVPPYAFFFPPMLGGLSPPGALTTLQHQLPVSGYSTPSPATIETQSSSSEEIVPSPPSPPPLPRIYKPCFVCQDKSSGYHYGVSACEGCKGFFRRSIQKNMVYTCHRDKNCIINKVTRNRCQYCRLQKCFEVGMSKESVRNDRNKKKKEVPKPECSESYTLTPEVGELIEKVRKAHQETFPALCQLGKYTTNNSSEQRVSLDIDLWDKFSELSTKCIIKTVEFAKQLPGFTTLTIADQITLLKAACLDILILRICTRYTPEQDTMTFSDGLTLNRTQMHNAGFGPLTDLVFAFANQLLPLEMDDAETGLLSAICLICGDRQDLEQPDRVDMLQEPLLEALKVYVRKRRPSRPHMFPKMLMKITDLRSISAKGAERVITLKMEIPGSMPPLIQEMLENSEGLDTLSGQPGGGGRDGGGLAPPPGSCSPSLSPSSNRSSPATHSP
human Retinoic Acid Receptor gamma (RARg), RARG (gene 5916), sequence (P13631 whole entry, looked up, the tested form may be a part): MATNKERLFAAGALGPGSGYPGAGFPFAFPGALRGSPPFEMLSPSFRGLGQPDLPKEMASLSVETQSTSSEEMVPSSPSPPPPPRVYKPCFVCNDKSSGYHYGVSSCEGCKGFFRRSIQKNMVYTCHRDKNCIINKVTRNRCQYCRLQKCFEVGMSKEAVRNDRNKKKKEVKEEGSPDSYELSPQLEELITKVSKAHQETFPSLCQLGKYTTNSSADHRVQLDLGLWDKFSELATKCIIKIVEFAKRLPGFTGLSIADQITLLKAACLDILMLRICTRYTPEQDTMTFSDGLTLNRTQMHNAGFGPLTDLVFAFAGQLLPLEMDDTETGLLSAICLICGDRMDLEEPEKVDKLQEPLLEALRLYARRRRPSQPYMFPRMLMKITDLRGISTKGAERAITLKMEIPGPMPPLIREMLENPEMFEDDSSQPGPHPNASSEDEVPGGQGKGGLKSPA

With `CCN(CC)c1cccc(C)c1`, the result in [1], in assay [2], in assay [3], in assay [4], in assay [5] and in assay [6] was inactive. Besides, the result in [7] was inactive.
Take `CC(C)c1cccc(C(C)C)c1N`: the AC50 is 33.1 µM (active) in assay [8], 71.2 µM (active) in assay [7] and 38.2 µM (active) in [16]. The result in [4], in [9], in [5], in [6], in [10] and in assay [11] was inactive. For the same compound, the outcome in [12], in assay [13], in assay [14] and in assay [15] was inactive.
On to `CCCCCCCCC(CO)CCCCCC` (stereo unspecified), for which the AC50 was 5.35 µM (active) in assay [8], 21.9 µM (active) in assay [7] and 5.93 µM (active) in [14]. Besides, the result in [9], in assay [17], in assay [5], in [6], in assay [18] and in [11] was inactive. The result in assay [12], in assay [13], in [15] and in assay [16] was inactive.
Consider `CC(C)CCCCCOC(=O)CS`, for which the result in assay [8], in [19], in assay [9], in assay [5], in [7] and in assay [12] was inactive. In addition, the outcome in assay [13], in assay [14], in assay [15] and in assay [16] was inactive. In addition, in [17], the AC50 was 19.5 µM (active).
For `CCc1cccc(C)c1N(C(=O)CS(=O)(=O)O)C(C)COC` (stereo unspecified), the outcome in assay [8], in assay [2], in [4], in [9], in assay [17] and in [6] was inactive. The compound was called inactive in [18], in assay [7], in assay [20], in assay [12], in assay [13] and in [14]. The outcome in assay [15] and in assay [16] was inactive. For the same compound, in assay [5], the AC50 is 27.6 µM (active).
Take `O=C1CCCCCCCCCCC1`: the outcome in [8], in assay [2], in assay [9], in assay [17], in [6] and in [18] was inactive. The result in [11], in assay [12], in assay [13], in [14], in assay [15] and in assay [16] was inactive. In addition, the AC50 in assay [5] was 27.4 µM (active); in assay [7], 44.4 µM (active).
With `CC=C(C)C=CC=C(C)C`, the concentration at half-maximal activity (AC50) in assay [8] is 20 µM (active); in assay [9], 22.1 µM (active); in [17] it was 27.8 µM (active); in [5], 6.05 µM (active); in assay [12], 20 µM (active); in assay [16], 20 µM (active). The outcome in assay [6], in assay [10], in assay [7], in assay [20], in [13] and in assay [14] was inactive. In addition, the result in assay [15] was inactive.
In the case of `CCOB(OCC)OCC`, the compound was classed as inactive in assay [1], in [2], in assay [3], in assay [4], in assay [17] and in [7]. For the same compound, the outcome in assay [20] was inactive.
`CC(C)C(=O)OCCc1ccccc1`: the result in assay [8], in [2], in assay [3], in assay [9], in [5] and in [6] was inactive. Besides, the outcome in [18], in assay [20], in [12], in assay [13], in assay [14] and in [15] was inactive. Further, the result in assay [16] was inactive.
As to `O=c1c(O)c(-c2ccc(O)cc2O)oc2cc(O)cc(O)c12`, the outcome in [1], in assay [2], in assay [3], in [4], in assay [17] and in [5] was inactive. In addition, the compound was called inactive in assay [10], in assay [11], in assay [7] and in assay [20].
